# Experimental data as given in PubChem BioAssay AID1508600 (Functional Genomics Laboratory (NCATS/FGL), 2020).
# The whole screen tested about 53,000 sequences, of which about 3,700 (7%) were called active. This excerpt belongs to a sample that is enriched for actives. A number with no mark means an inactive call.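 How the source made its calls: active means gene knockdowns whose robust z-score for IL-1 alpha signal is at least 2 or at most -2, so actives lie on both sides; inactive means the rest.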
# Assay: Components of the Cytosolic LPS Sensing Pathway: Gene Identification via Genome-wide siRNA Screen;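 further: robust z of the log signal after scaling to non-targeting control siRNA wells of the plate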
# Conditions: RAW264.7 macrophages, IL-1a HTRF, actives lie on both sides, screened at 100 nM (by protocol), cells primed 5 h with Pam3CSK4 first
# In short: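 RAW264.7; siRNA 100 nM final, RNAiMAX, 48h 37 degrees C; Pam3CSK4 5 h; LipidA + TransIT-TKO 24 h; IL-1a HTRF; CellTiter-Glo viability; robust z vs negative-control median.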
row,Sequence,z-score
1,GCAUUAACUGUCUUGAUCCTT against Olfr356,1.41
2,GGAGUUCAGGUAUCCCUGATT against Nomo1,-0.109
3,GGCUGCCUAACUGAUAACATT against Inpp4b,0.24
4,GCUGAUAAGGAGGUACCAUTT against Igf2r,0.916
5,GCCUAAUGCCAACUCACAATT against Samd7,-1.49
6,CCUGGUCACUCCAAACCCATT against Zfp950,-2.11 (active)
7,GGAUAACACCACCAACUAUTT against Akap8l,0.456
8,GGAUGAUCACAAAGGUAUATT against 4632404H12Rik,0.0665
9,GGUGACUAACGAGAUCAUUTT against Slc19a1,0.913
10,CGUGGAGUAAGGAGAAUAUTT against Ints7,0.364
11,GGAAACUAAUUUCAAGCCUTT against Hat1,1.19
12,GGAAAGCCACUGUGUAAAATT against Armc9,0.594
13,CCUACAGAGUACCCUGUCUTT against Gas2l2,-2.56 (active)
14,GGUGUAGACUCCAACAUGUTT against Aarsd1,1.69
15,CCACUGUGCUCAAUUUGCATT against Slc9a2,-0.372
16,GCUACUAAACAAGCCGGCATT against Msl1,0.341
17,GCAAGCUACAUGCAUACAUTT against Zfp945,3.59 (active)
18,GCCCAUUGUAAUAAAAGCCTT against Dnali1,-0.582
19,GUACAAGUGUGGACCCUUATT against Chchd2,0.409
20,GGAGAUCCUUCAUUACCUGTT against Psap,-1.34
21,GCUCAUCCAUUACGAGUUGTT against Dusp18,0.878
22,GGAAAAGGUUAAGAAAGCATT against Krr1,-2.53 (active)

row,Sequence,z-score
1,GGUGACAGAUGUUUAUGAGTT against Ccdc28b,-1.91
2,GGUAAGGACUAUUUGAAUUTT against Lpar1,-0.429
3,CCGCUACAGGUUUACCAAGTT against Rhox8,0.129
4,GUACAAGCUCAAGUGCUCGTT against Casz1,-0.463
5,GGCGCACACUUUCACCUAATT against Tmem170,0.194
6,GUGAAGAAAGUCAUCAAGATT against Olfr1506,-0.182
7,CCAAUAUGCUCAGUAUUACTT against Eya4,-1.36
8,GCCCUGAAGCCUAUAAUCATT against Nhlrc1,2.34 (active)
9,CCGGGAAAUUCUGUUAGCCTT against Pla2g1b,-1.95
10,GGUUGAACAUAAGCACAAUTT against Cdkn2aip,-0.42
11,CCACCAUCAUGAGAGAGGATT against Olfr350,0.00462
12,CCAAUCCAAACGAAGUUAATT against Rgs9,-0.977
13,CCUACCAUAGCAACACUAUTT against Kcna2,3.14 (active)
14,GGUGACCUUACCUAAUGUATT against Mettl18,0.578
15,GCUUAUAUGGCCUGAGAGATT against Tmem199,-0.74
16,GGAGUUUGUAACCCUCCUGTT against Cabp7,1.07
17,GGAUUUGUUUUCACCAAGATT against Dmd,0.3
18,GCUACUAAGCACCUAGAGATT against Fxr2,-0.932
19,GCCAAGUACUCGUUUCCACTT against Wtap,0.826
20,GCUUUACCUCCUAUUAAUATT against Rgs9bp,-0.91
21,CGUGCCACUUUUACCGUCCTT against Zdhhc8,-2.43 (active)
22,GGGAGACUUGUCAUGCACATT against Slc45a2,0.728

row,Sequence,z-score
1,GGGAGAGUCUUGGCAACUUTT against Btbd17,-2.12 (active)
2,GCAUUAAAGUAGAAGGUCUTT against Snx31,0.812
3,GGUAUCCUGAUUGUUGAGUTT against Fam228a,1.18
4,GGCCCAGCAUGCAAGUUAUTT against Sh2d2a,2.17 (active)
5,GGACGCAUGAUGUGGGUUCTT against Tmem41a,-0.626
6,CCUAAAUCCUUUUGAACCCTT against Anapc16,0.295
7,CGUGAAGAUUCUUAAGGCGTT against Ppil1,0.716
8,CCUGCUAAGUGAAUUUGUGTT against Cmpk1,2.18 (active)
9,GGACACUUUCAGACCUUAGTT against Ankrd27,-0.116
10,GGUGGACGUACUUUUUAACTT against Gata3,2.59 (active)
11,GGAUUUGAGUGGUAAUGAATT against Tm2d1,-2.2 (active)
12,GCCAUUCACGACCCACUACTT against Olfr1095,-0.102
13,GGAUCAUGCAGACAUGCUGTT against Ggcx,-0.278
14,CCAUCGUCCAAAGUACAUGTT against Rbp4,-1.39
15,AAACUUGGCGUAUCAGGAATT against Gm3696,-1.45
16,GGCUCAAGGAACAUGAGGCTT against Gtsf2,-0.0452
17,CCACUAUGUUCUCUGGAUATT against Llgl1,-0.218
18,GGCUGAGUUAUUUGUGACATT against Syt13,-1.41
19,GGAAUUAAAUGAACCCAGATT against Arhgap8,2.48 (active)
20,GGAAUUCUUGAAGAUUCCCTT against Ptpn7,0.884
21,GCCUUUUAGCUGUUCAGGATT against Nlrc5,1.83
22,GGUGGUUGAAGAAAUGGCUTT against Timm8a1,-0.364

row,Sequence,z-score
1,CCUAGACAAAGUUUCAAACTT against Xrcc4,-0.662
2,GGCAGUCUCAGGUUAUCUCTT against Zfp445,0.406
3,GCAGGUGAGAAAGUAUAAGTT against Mro,-1.09
4,CCAUCAUGCCCUGUUUGCATT against Cdc42ep3,0.393
5,CCCAGACCAUACUACGGAUTT against Calb2,-1.25
6,GGAGAACAAGAUCCUGGAGTT against Ccdc39,1.73
7,GGACCUGGUUCAGGUAUCATT against Col6a3,-2.17 (active)
8,GGCAAUCCAGGCAAUAUCATT against C1qa,-0.808
9,GCUCAAAGUUUGAACUGGCTT against Atxn2l,0.153
10,GGAGCUUUUUAUGUUUUAGTT against Fam177a,1.93
11,GGCCAUAUGUCAAGAAGUUTT against Svs4,-1.24
12,GCCCAUAGUAUAAAAUACCTT against Dzip1,1.06
13,GGUGUCAACCAGUUGUUUUTT against Nr2c1,-1.2
14,CCAAUUACGGAGAUUGGAATT against Tspan6,-0.803
15,GGUUCAGCUUUUCAUCAGUTT against Cops3,1.37
16,GGCGAGCUGGACAGAUUUGTT against Nudt6,3.33 (active)
17,CCAAUUUUCAAGAUCGGUCTT against Pakap,0.347
18,CCCUGUAAAGAUCGAGAAGTT against Zfp296,0.241
19,GGGAGUUUUUAUAUGGUUUTT against Ybey,1.27
20,GGACCGUAUCCCAAAAGAUTT against Klf1,-0.968
21,GCAAGUAACUACCAGAGUATT against Cfap20,-0.488
22,GCAUAUACUUGAUUACCGUTT against Olfr830,-0.391

row,Sequence,z-score
1,GGAUUCAGCAGCUUCAGAATT against Rex1bd,0.221
2,CCAAUUUGACCCAUACUAUTT against Crtc2,1.61
3,GCUUCCAAUUACUUAUCCATT against Phc3,-0.0705
4,GGACAAGUGUCAGAUAUCATT against Asah2,-2.02 (active)
5,GGAGAACCAUAAUAAGAGUTT against Tnfrsf26,-2.88 (active)
6,CCUCAAAUUAGUGCAGUUATT against Dnah8,0.661
7,CCUAGAAGCUAAUUACCAATT against Saa4,-0.946
8,CCCACUUACUUUUGAUGUUTT against Uba1,-0.232
9,GCUUUAGUGACGGCUCGAATT against Zscan2,2.07 (active)
10,CCAAUAACUUCGCUUAUAUTT against Ms4a2,-0.389
11,CGAAAUUGAUUCUAUCUGCTT against Katnal1,-0.59
12,CGGGCAAUGUCAGAUUGUGTT against Vmn1r75,1.41
13,GGGAGGAAGAAGAAGGUCATT against Atp1b4,-0.193
14,GGAUCCCAGAUUGAAAACUTT against Rnf5,-0.92
15,GCAGAAAGCAACACGCCCUTT against Pramel20,0.631
16,GCUGUCUGAUUCUGAGGUGTT against Slc6a1,2 (active)
17,GCCUGAUAGUGCAGAAACATT against Rabl2,-0.233
18,GGACCAUCAGAGGAGAACUTT against Cuedc2,-2.09 (active)
19,GGGCAUGUUUAACGACAUUTT against Csf2ra,1.49
20,GGAUUUGAAAUAGGAAUAGTT against Sh3yl1,0.689
